# Screens: PubChem BioAssay, National Center for Advancing Translational Sciences (NCATS)
# An excerpt weighted towards active compounds, which were near 19% of everything screened.
# HT1080-NT tox: kills 2HG-producing HT-1080-NT fibrosarcoma cells; AID 686970; HT-1080-NT fibrosarcoma viability, CellTiter-Glo ATP luminescence, 48 h; 360,000 tested, 1.6% active; Potency, µM (highest dose often 46.1 µM), hits mostly cytotoxic;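 further: NT is the 2HG producing partner of a matched IDH1 knockdown line; nearly all actives have a fitted effect of over 55% in size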
#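 Compounds were tested in concentration-response format on HT-1080-NT cells for 48 hours at 37 degrees C. Cell viability came from CellTiter-Glo luminescence; curves were classified by r2, response magnitude and activity.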
# TDP1 cell noCPT: qHTS for Inhibitors of human tyrosyl-DNA phosphodiesterase 1 (TDP1): qHTS in cells in absence of CPT; DT40 Tdp1-/- hTDP1 cells, no CPT, ATP luminescence, 48 h; Potency, µM (series often up to 46.2 µM), usual class: inhibitors; 420,000 tested, 15% active; AID 686978, 2013; further: nearly all actives have a fitted effect of over 55% in size
#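 Growth of hTDP1-complemented DT40 Tdp1-knockout cells is measured by ATP luminescence after at least 48 hr compound exposure at 37 °C, with DMSO substituting for the 20 nM CPT used in the parallel screen.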
# KB-V1 cytotox: kills drug-selected multidrug resistant KB-V1 cells | KB-V1 MDR cells viability, CellTiter-Glo, 72 h | Potency, µM (highest dose often 46.1 µM), hits mostly cytotoxic | 400,000 tested, 3.4% active; further: nearly all actives have a fitted effect of over 60% in size
#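 Luminescent ATP read-out (CellTiter-Glo, 10 min) measures survival of drug-selected KB-V1 MDR cells after 72 h, 37 degrees C compound exposure. Medium: phenol-red-free DMEM, 10% FBS. Values from fitted concentration-response curves.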
# KB-3-1 tox: kills parental KB-3-1 adenocarcinoma cells. 400,000 tested, 1.4% active. KB-3-1 viability, CellTiter-Glo ATP luminescence, 72 h. Potency, µM (titrated, usually from 46.1 µM), most hits filed as cytotoxic; further: nearly all actives have a fitted effect of over 60% in size
#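 Parental KB-3-1 adenocarcinoma cells in phenol-red-free DMEM with 10% FBS were pin-treated with compounds at several concentrations, incubated 72 h at 37 °C, and viability read by CellTiter-Glo luminescence; concentration-effect curves were fitted after normalization.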
# DT40 TDP1 CPT: growth inhibition of DT40 Tdp1-/-;hTDP1 cells with camptothecin (screen for TDP1 inhibitors); chicken DT40 Tdp1-/-;hTDP1 cells + 20 nM CPT, ATP luminescence, 48 h; Potency, µM (titrated, usually from 46.2 µM), usual class: inhibitors; 420,000 tested, 12% active; further: nearly all actives have a fitted effect of over 55% in size
#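 Chicken DT40 Tdp1-/- cells complemented with human TDP1, 400 cells/well, exposed to compounds plus 20 nM camptothecin for at least 48 h at 37 C; viability read as ATP content by CellTiter-Glo luminescence.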
# HT1080 IDH1KD tx: kills HT-1080 cells with IDH1 knockdown | HT-1080 IDH1 knockdown viability, ATP luminescence, 48 h | Potency, µM (doses to about 46.1 µM), most hits filed as cytotoxic | 360,000 tested, 2% active | AID 686971
#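 IDH1KD HT-1080 cells, 750/well, RPMI + 5% FBS; compound pinned after 2 h settling; 48 h, 37 °C; CellTiter-Glo luminescence; % activity normalised to DMSO and no-cell wells; curves fitted, classed by r2 and efficacy.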
# A number is an active result; n = inactive; u = inconclusive; x = no result given; [ ] = another dose, or the depositor's remark. The call rests on the fitted dose curve; in most records, active means well fitted curve in the direction sought with a large enough effect; inconclusive means small, poorly fitted or top-dose-only effect, or another doubt; inactive means no such curve, though single readings can be large; an effect the other way counts as inactive or inconclusive.
SMILES,HT1080-NT tox,TDP1 cell noCPT,KB-V1 cytotox,KB-3-1 tox,DT40 TDP1 CPT,HT1080 IDH1KD tx
COc1ccc(N(CC(=O)Nc2ccc3c(c2)OCO3)S(=O)(=O)c2ccccc2)c(OC)c1,n,18µM,u,n,21µM,n
COc1ccc(OCCSc2nnc(CC(=O)Nc3cccc(Cl)c3Cl)n2C)cc1,n,n,u,n,n,n
O=C(Nc1cccnc1)c1cccs1,n,0.37µM,n,n,0.33µM,u
Cc1cc2nc(C(C)(C)C)c(Cc3cccc(F)c3)n2c(C)c1Br,u,u,n,n,u,u
O=C(NCCN1C(=O)S/C(=C\c2ccc(Cl)cc2)C1=O)C1=COCCO1,n,n,x,x,n,n
COC(=O)C1CCCCN1Cc1ccc2c(c1)CN(C(=O)c1ccc(F)cc1)CCO2 (stereo unspecified),x,n,x,x,n[9.04 µM],x
O=C(Cn1c(=O)nc(-c2ccccc2)c2ccccc21)NCCc1ccc(Cl)cc1,x,n,x,x,n,x
C=CCC1(CC=C)CCCN1C(=O)C1CCC(=O)N(CCc2ccccc2)C1 (stereo unspecified),n,5.8µM,u,n,9.2µM,n
COc1ccc(CN2C(=O)CSCC2(C)C(=O)Nc2ccc3c(c2)OCCO3)cc1 (stereo unspecified),n,u,n,n,u,n
CS(=O)(=O)N1CCC(C(=O)Nc2ccccc2Sc2ccccc2)CC1,n,n,n,n,n,n
COc1ccc(N(C(=O)c2cnccn2)C(C(=O)NC2CCCCC2)c2cc(OC)c(OC)c(OC)c2)cc1 (stereo unspecified),n,u,n,n,n,n
CCOC(=O)C1CCN(C(=O)c2cc(-c3ccncc3)nc3ccccc23)CC1,n,20.6µM,n,n,u,n
Cc1ccc(C(=O)Nc2nc(-c3ccccn3)cs2)o1,n,3.7µM,n,u,5.8µM,u
COc1ccc(C)cc1NC(=O)c1nnn(Cc2cc(C)ccc2C)c1N,n,u,n,n,u,u
Cc1ccc(COC(=O)c2ccc3ccccc3n2)cc1,n,n,n,n,n,n
Cc1ccc(NC(=O)CN(C)S(=O)(=O)c2ccc3c(c2)n(C)c(=O)c(=O)n3C)c(C)c1,n,u,n,n,18µM,n
CN(C)c1ccc(C=NNC(=O)c2cccc3ccccc23)c(Cl)c1,u,4.11µM,3.66µM,5.17µM,5.17µM,u
CC(CCc1ccc2c(c1)OCO2)NN (stereo unspecified),x,n,x,x,n,x
Cc1ccc2nc(-c3cccc(NC(=O)c4cccc5ccccc45)c3)oc2c1,x,u,n,n,u,x
COC(=O)c1cccc(Nc2c(-c3ccc(SC)cc3)nc3nc[nH]n23)c1,x,n,n,n,n,x
COc1ccc2[nH]c3c(=O)n(CCCCC(=O)NCCC(C)C)c(=S)[nH]c3c2c1,n,21µM,n,n,15µM,n
CCn1c(=O)cc(OCC(=O)N2CCCCCC2)c2ccccc21,n,n,u,n,n,n
Cc1ccccc1C1N=C2Oc3ccccc3C=C2C(=O)N1 (stereo unspecified),n,5.8µM,4.11µM,7.31µM,6.51µM,n
COc1ccc2nc(C)cc(Nc3ccc(N4CCOCC4)cc3)c2c1,u,21µM,n,n,u,n[9.24 µM]
CCOc1ccc(NC(=O)CC2C(=O)N(c3cccc(C)c3)C(=O)N2Cc2cccs2)cc1 (stereo unspecified),x,21µM,x,x,u,x
SMILES,HT1080-NT tox,TDP1 cell noCPT,KB-V1 cytotox,KB-3-1 tox,DT40 TDP1 CPT,HT1080 IDH1KD tx
COc1cccc(C(=O)N(Cc2nc(-c3cccc(C)c3)no2)C(C)C)c1OC,n,18µM,n,n,u,n
Cc1ccc(NC(=S)NC(=O)c2ccc(F)cc2)cc1S(=O)(=O)Nc1cccc(Cl)c1,6.5µM,5.8µM,7.3µM,5.2µM,5.2µM,2.9µM
O=C(NCCc1ccccc1)C(=O)Nc1nccs1,u,n,n,n,n,n
Cc1csc(NC(=O)CSc2nc(C(C)C)nc3c2c(=O)n(C)c(=O)n3C)n1,n,4.61µM,n,n,10.3µM,n
Cc1cccc(NC(=O)C(=O)NCC(c2cccnc2)N2CCc3ccccc32)c1C (stereo unspecified),x,23.1µM,n,n,18.4µM,x
CC(C)NC(=O)c1ccc2sc([C@@H]3O[C@H](CO)[C@H](O)[C@H](O)[C@H]3O)nc2c1,n,n,n,n,n,n
Cc1ccc(S(=O)(=O)N2C[C@H]3C(=O)C[C@@H](c4ccc(Cl)cc4)N(S(=O)(=O)c4ccc(C)cc4)[C@H]3C[C@H]2c2ccccc2)cc1,n,n,u,n,n,n
Cc1ccc(C)c(NC(NC(=O)c2cccnc2)C(Cl)(Cl)Cl)c1 (stereo unspecified),n,25.9µM,n,n,23.1µM,n
COc1ccc(OCC(=O)Nc2c(C)ccc3nsnc23)cc1,n,n,n,n,n,n
C[n+]1cccc(C(=O)Nc2ccccc2)c1,n,n,n,n,n,n
CN(C)CCCOc1ccc2c(c1)Sc1ccccc1CC2=O,n,u,10µM,n,u,n
CCc1cc(C(=O)N2CCN(S(=O)(=O)c3ccc(Cl)cc3)CC2)sc1C,n,u,n,n,u,n
CCSC1=C(C#N)C(c2ccc(C)o2)CC(=O)N1 (stereo unspecified),n,n,n,n,n,n
COc1ccc(C(=O)Nc2cccc(-c3cn4ccsc4n3)c2)c(OC)c1,x,6.51µM,x,x,5.17µM,x
COc1cccc(C(=O)Nc2ccc(C(=O)OCc3cc(=O)n4nc(C5CC5)sc4n3)cc2)c1,x,n,x,x,n,x
Cc1cc(C(=O)c2ccc(C(C)(C)C)cc2)c(NC(=O)CCl)s1,u,4.6µM,u,u,5.8µM,u
CSc1cccc(NC(=O)c2cccc3cccnc23)c1,n,u,u,n,n,n
N#C/C(=C\C1CC=CCC1)c1nc2ccccc2[nH]1 (stereo unspecified),u,u,13µM,u,n,u
CCCC(=O)N(c1ccc2oc(=O)sc2c1)S(=O)(=O)c1ccccc1,u,20.6µM,n,n,u,n
CCOc1ccc(NC(=O)CSc2nc3ccccc3nc2N2CCOCC2)cc1,n,13µM,n,u,21µM,n
COc1ccc(C2=C(N3CCN(c4cccc(C)c4)C(C)C3)c3ccccc3C2=O)cc1 (stereo unspecified),x,25.9µM,u,n,20.6µM,x
O=C(CSc1cccc[n+]1[O-])C12CC3CC(CC(C3)C1)C2,n,u,n,n,u,n
COc1ccc(OC)c(C(=O)CN2CCN(S(=O)(=O)c3ccc(Br)cc3)CC2)c1,n,n,n,n,n,n
O=C1C(=Cc2ccccc2Cl)CCc2ccccc21,u,u,u,20.6µM,n,u
COc1ccccc1NC(=O)c1nc(SCc2ccc(F)cc2)ncc1Cl,x,n,x,x,n,x
